High-throughput results as filed in PubChem.
EWS-Fli inh = blocks EWS/Fli oncoprotein-driven transcription | inhibition, % at 12.6 µM | A673 NR0B1-luciferase reporter, viability-normalised | actives 0.67% (n = 350,000) | AID 651661;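 active means mean inhibition of at least 50% after viability correction, with every replicate also passing that limit; inconclusive means mean reaches 50% but only one of two replicates passes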;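 further: firefly luciferase signal divided by Alamar Blue viability fluorescence both relative to DMSO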
LGR2 inh = inhibitors of bursicon-induced Drosophila LGR2 receptor cAMP signaling | HEK293 LGR2, CRE-luciferase, bursicon-stimulated, 4 h | actives 0.35% (n = 380,000) | AID 720647 | inhibition, % at 9.99 µM;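 active means drop in luminescence signal, shown as inhibition above about 50% in the replicate tests, limit read from the data, passing the limit was not always enough; inconclusive means probably only some replicates passing the limit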;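 further: agonist challenge used bursicon conditioned medium at about half maximal strength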
KKLEB cytotox = counter-screen for CF NF-kB inhibitors: cytotoxicity | KKLEB CF airway cells viability, ATPlite luminescence, overnight; active compounds read low; cells stimulated with P. aeruginosa culture filtrate | actives 0.36% (n = 360,000) | activity change (cytotoxicity), % at 5 µM;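 active means corrected activity change at or below -50% at 5 µM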
TWEAK-Fn14 inh = TWEAK-Fn14 signaling inhibition. TWEAK-stimulated Fn14 reporter cells, luciferase luminescence, 8 h. actives 2% (n = 360,000). inhibition, % at 10 µM. AID 1159606; in the data active means inhibition above about 50%
CF NFkB inh = cystic fibrosis NF-kB activation inhibition. KKLEB NF-kB-GFP reporter, PAF-induced, GFP fluorescence overnight. inhibition, % at 5 µM. actives 0.86% (n = 360,000);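 active means at least 50% inhibition at 5 µM, scaled per plate between neutral and stimulator controls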;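 further: PAF is a Pseudomonas aeruginosa culture filtrate used as stimulus; plate controls were PAF-stimulated DMSO wells for no effect and unstimulated DMSO wells for full effect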
TROY signal inh = blocks TROY-dependent signaling in reporter cells. AID 1347056. inhibition, % at 10 µM. actives 0.98% (n = 360,000). Q293 LMP1-TROYcd NF-kB luciferase reporter, 4 h;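 active means compounds whose plate-normalised and pattern-corrected inhibition of the luciferase reporter signal at the single screening dose is 50% or more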
* = called active by the depositor; ? = inconclusive; . = no result shown; ! = not confirmed by another sample. Rows were chosen to be rich in hits. Some 2.6% of all compounds tested hit in one or more screens of this group.

SMILES | EWS-Fli inh | LGR2 inh | KKLEB cytotox | TWEAK-Fn14 inh | CF NFkB inh | TROY signal inh
CCCNC(=O)N(C)C[C@@H]1Oc2ncc(/C=C/c3ccccc3)cc2C(=O)N([C@H](C)CO)C[C@@H]1C | 3.5 | -5.0 | . | . | . | .
C[C@@H]1CCCCO[C@H](CN(C)CC2CCCCC2)[C@H](C)CN([C@@H](C)CO)C(=O)c2cc(NC(=O)Nc3cccc4ccccc34)ccc2O1 | 18.5 | -10.2 | . | . | . | .
COc1ccc(S(=O)(=O)Nc2ccc3c(c2)C(=O)N([C@H](C)CO)C[C@@H](C)[C@@H](CN(C)C(=O)Nc2ccccc2)OCCCC[C@@H](C)O3)cc1 | 8.4 | -9.0 | . | . | . | .
COc1cc([N+](=O)[O-])cc(/C=N/NC(=O)C(C)Nc2cccc3ccccc23)c1O (stereo not given) | 7.6 | 18.7 | -2.5 | 86.9* | 12.2 | 57.2*
Cc1ccc2nc(NC(=O)CCCc3nc4ccccc4s3)sc2c1 | . | -5.4 | 6.7 | -6.8 | 0.9 | 35.8
Cc1cc(C)c(C#N)c(SCc2nnc(-c3ccccc3)o2)n1 | 78.5* | 77.1* | -17.8 | 99.9* | 7.7 | 89.6*
O=C(c1ccncc1)N1CC[C@@H]2[C@H]1c1cc(-c3ccccc3)ccc1N[C@@H]2CO | -14.0 | -13.2 | . | . | . | .
CN(C)C(=O)C[C@@H]1CC[C@H]2[C@@H](COc3ccc(NC(=O)C4CC4)cc3C(=O)N2C)O1 | 0.5 | 5.0 | . | . | . | .
Cc1ccc(NCc2nnc(SCC(=O)c3ccc4c(c3)OCCO4)o2)c(C)c1 | 9.6 | 7.0 | -22.6 | 30.9 | 32.5 | 76.6*
O=C(Nc1ncc([N+](=O)[O-])s1)c1cccc([N+](=O)[O-])c1 | -17.6 | -29.0 | -25.1 | 93.4* | 45.4 | -13.8
c1ccc(COc2cccc(CN3CCCCC3)c2)cc1 | -0.1 | -4.5 | -4.0 | 103.2* | -18.9 | -26.2
CCCNC(=O)N(C)C[C@@H]1Oc2cc(C3=CCCC3)ccc2S(=O)(=O)N([C@@H](C)CO)C[C@H]1C | 9.0 | 6.2 | . | . | . | .
COc1ccc(COc2ccsc2C(=O)Nc2ccc(Cl)c(Cl)c2)cc1 | . | -19.6 | -66.3* | -10.6 | 44.0 | -8.6
CCCCCCCCCCCCCCCC[N+](C)(C)CC | 53.0* | 36.1 | 18.6 | 41.1 | 82.6* | 32.5
O=C(N/N=C/c1coc2ccccc2c1=O)c1ccccc1Br | . | 8.9 | 2.3 | 57.9* | 44.4 | 20.7
COc1ccccc1N(Cc1cc(=O)[nH]c2ccccc12)C(=O)c1ccccc1 | -22.1 | 3.1 | 13.1 | 80.6* | -19.1 | 81.7*
CCNc1nc(NC(C)C)nc(N(C#N)C(C)C(=O)N(C)C)n1 (stereo not given) | . | . | -5.1 | -4.3 | 3.2 | 11.9
COc1ccc(-c2cc(C#N)nc(Cl)n2)cc1 | -7.1 | -11.9 | -9.5 | 30.3 | 0.6 | 79.9*
CCCN(C)C[C@H]1Oc2cc(C#Cc3cccnc3)ccc2S(=O)(=O)N([C@H](C)CO)C[C@@H]1C | 8.1 | 4.1 | . | . | . | .
COC(=O)c1cc(=O)n(Cc2ccco2)c(=Nc2ccc(F)cc2)s1 | . | . | -18.5 | 56.5* | 40.1 | 24.3
CCCN1C[C@H](C)[C@H](OC)CN(C)C(=O)c2cc(NC(=O)c3ccccc3)ccc2OC[C@H]1C | -9.8 | -9.9 | . | . | . | .
O=[N+]([O-])c1ccc(NN=Cc2cccc([N+](=O)[O-])c2)cc1 | -23.5 | -7.2 | -21.2 | -26.5 | 3.9 | -50.7
CN1c2ccc(C#Cc3cccnc3)cc2[C@H]2[C@H](CCN2C(=O)CN2CCOCC2)[C@@H]1CO | -3.0 | -13.4 | . | . | . | .
COc1cccc(-c2ccc(C3[C@@H]4CN(C(=O)C5CC5)C[C@H]3N4)cc2)c1 (stereo not given in full) | -13.5 | 62.3*! | . | . | . | .
O=C(N[C@H]1CC[C@H](CC(=O)N2CCC(Cc3ccccc3)CC2)O[C@H]1CO)c1cnccn1 | 5.6 | 13.5 | . | . | . | .
COc1ccccc1C(=O)NC(=S)Nc1ccc(N2CCOCC2)c(Cl)c1 | -18.0 | -1.6 | -10.9 | -9.3 | 11.5 | 52.0*
O=C(CCl)Nc1ccccc1Sc1ccc(Cl)cc1 | . | . | -8.8 | 88.0* | 5.4 | -14.6
O=C(C[C@@H]1C=C[C@H](NC(=O)Nc2cccc(F)c2)[C@H](CO)O1)NCC1CC1 | 7.6 | -8.7 | . | . | . | .
O=C(O)CCC(=O)N1CC=C(c2ccccc2)CC1 | . | . | 8.8 | 5.3 | 8.8 | 9.2
Cc1ccc(NC(=S)c2nc3ccccc3[nH]2)c(C)c1 | . | -37.9 | -22.6 | 9.8 | -17.5 | -11.4
